Data from publication PMC6792352, “Limited Chemical Structural Diversity Found to Modulate Thyroid Hormone Receptor in the Tox21 Chemical Library” (Environmental Health Perspectives, 2019).
Structures can show the parent of a compound that is named as a salt.

What follows are molecules tested on thyroid hormone receptor (endogenous TRα and TRβ). Settings: read-out: Average AC50 (uM) GH3-TRE-Antag, antagonist mode, 1 nM T3, no GH3 cytotoxicity hit.
Parameters: species or system GH3-TRE-Luc (rat pituitary); GH3-TRE-Luc luciferase reporter, antagonist mode against 1 nM T3, loss of signal, qHTS

Compound	AC50
Cc1c(F)c(F)c(COC(=O)[C@H]2[C@@H](/C=C(\Cl)C(F)(F)F)C2(C)C)c(F)c1F (racemic) [Tefluthrin]	59.6 µM
C#C[C@]1(O)CC[C@H]2[C@@H]3CCc4cc(OC)ccc4[C@H]3CC[C@@]21C [Mestranol]	21.8 µM
CC(C)c1cccc(C(C)C)c1N1C(=O)c2ccc(O)cc2C1=O [5HPP-33]	5.01 µM
C=C1C[C@H]2[C@@H]3C=C(C)C4=CC(=O)CC[C@]4(C)[C@H]3CC[C@]2(C)[C@@]1(OC(C)=O)C(C)=O [Melengestrol acetate]	26.6 µM
Cc1ccc(Cl)c(Nc2ccccc2C(=O)O)c1Cl [Meclofenamate sodium]	30.6 µM
CC(C)CC(=O)C1C(=O)c2ccccc2C1=O [2-Isovaleryl-1,3-indanedione]	77.1 µM
OC[C@H](Cc1cccc(O)c1)[C@H](CO)Cc1cccc(O)c1 [(-)-Enterodiol]	> 90 µM
C#CCC(Cc1cnc2nc(N)nc(N)c2n1)c1ccc(C(=O)N[C@@H](CCC(=O)O)C(=O)O)cc1 (some centres unmarked) [Pralatrexate]	0.687 µM
N=C(N)NC(=N)NCCc1ccccc1 [Phenformin hydrochloride]	> 20 µM
CCCCCCCCCCC(=O)O [Undecanoic acid]	60.2 µM
CCOc1ccc(O)cc1 [4-Ethoxyphenol]	82.5 µM
COC(=O)c1cc(Oc2ccc(Cl)cc2Cl)ccc1[N+](=O)[O-] [Bifenox]	74 µM
CC(C(=O)O)c1ccc(C2CCCCC2)c2ccccc12 (centres unmarked) [Quadrisol]	35.8 µM
CCO/N=C(\CC)C1=C(O)CC(c2c(C)cc(C)cc2C)CC1=O (centres unmarked) [Tralkoxydim]	> 90 µM
